According to PubChem BioAssay (NCATS):
Inconclusive results are not listed. Entries that show only a call come without a potency. Calls of active or inactive are those of the source. The call rests on the fitted dose curve; in most records, active means well fitted inhibition curve with a large enough effect; inconclusive means small, poorly fitted or top-dose-only effect; inactive means no such curve, though single readings can be large or run the other way.

Assay: BET inhibitor-based combinations targeting novel dependencies in MECOM-rearranged (r) AML: OCI-AML3 cell line (AID 2202232); further: nearly all actives have a fitted effect of over 35% in size
Conditions: CellTiter-Glo luminescence, 48 h; Potency: OCI-AML3 viability; series mostly up to 46 µM
Text: Ecotropic viral insertion site 1 (EVI1) is located on chromosome 3q26.2 as part of the MECOM (MDS and EVI1 complex) locus. Under normal hematopoiesis, EVI1 is a regulator of hematopoietic stem cell maintenance and self-renewal and EVI1 levels decrease as the cells differentiate. In approximately 5-10% of de novo acute myeloid leukemia (AML) EVI1 is aberrantly expressed, including Chromosomal inv(3)(q21;q26.2) or t(3;3)(q21;q26.2) alterations (MECOM-r) that account for about 50% of AML with EVI1 overexpression 31. AMLs with high levels of EVI1 have a poor prognosis and an overall survival time averaging between 10-14 months. EVI1 overexpression confers resistance in leukemia cells, highlighting the need to develop new targeted therapies for EVI1 overexpressing AMLs.
Here, we performed an unbiased chemical drug screening by evaluating the single agent activity of a collection of 2,480 oncology-focused, approved and investigational drugs (NCATS Mechanism Interrogation Plates, MIPE v5.0) against a panel of seven AML cell lines. These included four MECOM-r cell-lines (AML-191, AML-194, UCSD-AML1 and HNT-34) and three non-MECOM-r AMLs (MV4-11, OCI-AML3 and SET-2). Exploiting the mechanistic redundancy built in the library, we identified target-level sensitivities in MECOM-r AML cells and relative activity as compared to other AML subtypes.
A collection of 2480 mechanistically annotated dugs (MIPE v5.0) was used to screen four 3q26.2 rearranged AML cell lines and three non-3q26.2 rearranged AML cell lines. This library purposely exploits redundancy by including multiple inhibitors of key onco-targets, while simultaneously encompassing mechanistic diversity, targeting more than 800 distinct mechanisms of action. Briefly, cells were seeded in 5 uL of growth media using a Multidrop Combi dispenser into 1536 well white polystyrene tissue culture treated plates (Corning) at a density of 500cells/well. For each cell-line, for each of the 2480 drugs in MIPE v5.0 library, an 11-point dose curve was generated via a 1536 pin-tool. Plates were incubated for 48 hr at standard incubator conditions, covered by a stainless steel gasketed lid to prevent evaporation. Cell viability was determined by luminescence based, Cell Titer Glo assay (Promega). In detail, 3 uL of Cell Titer Glo were added to each well and plates were incubated at room temperature for 15 min with a stainless-steel lid in place. Luminescence readings were taken using a Viewlux (PerkinElmer) with a 2 s exposure time per plate. Compound dose-response curves were normalized to DMSO and empty well controls on each plate. Quantitative drug activity data from dose-response curves was determined utilizing area Under the Curve (AUC) and Z-transformed AUC (Z-AUC, a mean-centering transformation applied to each individual cell-line screened).
Potency means the concentration at half of the fitted maximal effect.

Structure (SMILES)	Potency
NC(=O)[C@H]1CCS[C@@H]2C[C@]3(CCCN3C(=O)Cc3ccc(NC(=O)COc4ccc(Cl)cc4Cl)cc3)C(=O)N12	9.34 µM (active)
Cc1cccc(Oc2cnc(=O)[nH]c2)c1	inactive
O=C(Nc1ccc(S(=O)(=O)N2CCOCC2)cc1)c1cc(Cl)ccc1NS(=O)(=O)c1ccc(Cl)s1	inactive
CCc1cc(-c2n[nH]c(C)c2-c2ccc3c(c2)OCCO3)c(O)cc1O	18.6 µM (active)
CN(C)CCc1c[nH]c2ccc(CS(=O)(=O)N3CCCC3)cc12	inactive
CC(C)(C)c1cc(C(C)(C)C)c(NC(=O)c2c[nH]c3ccccc3c2=O)cc1O	20.9 µM (active)
CCOC(=O)[C@@H](N)CCC(=O)N[C@@H](CSCc1ccccc1)C(=O)N[C@@H](C(=O)OCC)c1ccccc1	10.5 µM (active)
C[C@]12CCC3c4ccc(O)cc4CCC3C1CCC2=O (stereo not given in full)	inactive
COC[C@H](NC(=O)c1cnc(C)s1)C(=O)N[C@@H](COC)C(=O)N[C@@H](Cc1ccccc1)C(=O)[C@@]1(C)CO1	0.0934 µM (active)
COc1ccc(C2CNC(=O)C2)cc1OC1CCCC1 (stereo not given)	inactive
Nc1nccc(Oc2ccc(NC(=O)c3c[nH]cc(-c4ccc(F)cc4)c3=O)cc2F)c1Cl	20.9 µM (active)
CN(Cc1cc(Br)cc(Br)c1N)C1CCCCC1	inactive
COC(=O)[C@H](c1ccccc1Cl)N1CCc2sccc2C1	inactive
Nc1nnc(-c2cccc(Cl)c2Cl)c(N)n1	inactive
O=C(/C=C\n1cnc(-c2cc(C(F)(F)F)cc(C(F)(F)F)c2)n1)NNc1cnccn1	1.18 µM (active)
O=C(/C=C/C=C/c1ccc2c(c1)OCO2)N1CCCCC1	18.6 µM (active)
NCc1ccc(OCCCc2sc(-c3ccc4c(c3)/C(=N/Nc3nc5ccccc5s3)CCC4)nc2C(=O)O)cc1	inactive
O=C(O)CCCCC(CCSCc1ccccc1)SCc1ccccc1 (stereo not given)	inactive
Cc1ccc(NC(=O)C2(c3ccc4c(c3)OC(F)(F)O4)CC2)nc1-c1cccc(C(=O)O)c1	inactive
C#C[C@]1(O)CC[C@H]2[C@@H]3CCC4=CC(=O)CC[C@@H]4[C@H]3CC[C@@]21CC	inactive

Structure (SMILES)	Potency
O=C(Nc1ccc([N+](=O)[O-])cc1Cl)c1cc(Cl)ccc1O	1.66 µM (active)
COc1ccc2c(c1)c(CC(=O)O)c(C)n2C(=O)c1ccc(Cl)cc1	inactive
O=C(NCc1cccc(O)c1)Nc1nc(-c2ccncc2)cs1	14.8 µM (active)
CC(C)[C@H](CO)Nc1nc(Nc2ccc(C(=O)O)c(Cl)c2)c2ncn(C(C)C)c2n1	inactive
c1cncc(CN2CCC(n3ncc4c(N5CCOCC5)nc(-c5ccc6[nH]ccc6c5)nc43)CC2)c1	7.42 µM (active)
CC(C)c1cc(CNc2nc(Nc3cc(C4CC4)[nH]n3)cc(N3CCN(C)CC3)n2)on1	4.68 µM (active)
Nc1nc(N)nc(-c2cc(Cl)ccc2Cl)n1	inactive
Clc1ccc(C(Cn2ccnc2)OCc2ccc(Sc3ccccc3)cc2)c(Cl)c1 (stereo not given)	inactive
c1cc(-c2sc(-c3ccncc3)c(-c3ccncc3)c2-c2ccncc2)ccn1	inactive
CCC(C)n1ncn(-c2ccc(N3CCN(c4ccc(OC[C@H]5CO[C@](Cn6cncn6)(c6ccc(Cl)cc6Cl)O5)cc4)CC3)cc2)c1=O (stereo not given in full)	6.45 µM (active)
CC(=O)SCC(Cc1ccccc1)C(=O)NCC(=O)OCc1ccccc1 (stereo not given)	inactive
CCCNC(=O)Nc1ccc(Oc2ncnc3cc(OC)c(OC)cc23)cc1Cl	inactive
C[Se]CCC(N)C(=O)O (stereo not given)	inactive
COc1cc(-c2nn(C3CCC(N4CCN(C(C)=O)CC4)CC3)c3ncnc(N)c23)ccc1NC(=O)c1cc2ccccc2n1C (stereo not given)	7.42 µM (active)
OCCCNc1cc(-c2ccnc(Nc3cccc(Cl)c3)n2)ccn1	0.118 µM (active)
CC(C)Nc1cc(-c2c[nH]c(C(=O)N[C@H](CO)c3cccc(Cl)c3)c2)c(Cl)cn1	2.35 µM (active)
CC(C)Oc1cc(Nc2nc(N[C@@H](C)c3ccc(F)cn3)ncc2Cl)[nH]n1	16.6 µM (active)
COc1ccc(-c2c(-c3ccc(O)cc3O)n[nH]c2C)cc1	inactive
COCCCOc1cc(C[C@@H](C[C@H](N)[C@@H](O)C[C@H](C(=O)NCC(C)(C)C(N)=O)C(C)C)C(C)C)ccc1OC	inactive
O=C(O)c1ccc2c(c1)nc(Nc1cccc(Cl)c1)c1ccncc12	8.33 µM (active)
